Drawing on PubChem BioAssay (EPA / NIEHS), this text covers outcome and AC50 for 21 molecules.

Records with an inconclusive call do not appear. Activity calls are given as the source filed them. Rule for the calls, unless noted: active = hit-call score of the fitted dose curve at least 0.9, where 1 is the maximum; inactive = score below 0.9.

Read-out in assay [1]: Collagen I, COL1A1 (gene 1277)
The assay is described as follows: BSK_MyoF_CollagenI: BioMAP Diversity Plus: MyoF Assay for Collagen I Biomarker Activity (AID 2284238). To be noted: primary human lung fibroblasts. The method, boiled down: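 Multiplexed primary human lung fibroblast system; Collagen I measured by ELISA at 24 h post-dose. Increases are referenced to DMSO.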

Read-out in assay [2]: Collagen III, COL3A1 (gene 1281)
The assay is described as follows: BSK_MyoF_CollagenIII: BioMAP Diversity Plus: MyoF Assay for Collagen III Biomarker Activity (AID 2284239). The note with it: primary human lung fibroblasts. The essentials: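 Compounds are added to primary human lung fibroblasts and left for 24 hours. Collagen III is then quantified by ELISA. Analysis takes DMSO as baseline and fits increases in signal.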

Read-out in assay [3]: Interleukin 17F (IL17F), IL17F (gene 112744)
The assay is described as follows: BSK_BT_xIL17F: BioMAP Diversity Plus: BT Assay for Interleukin 17F (IL17F) Biomarker Activity (AID 2284243). The note with it: primary human B cells with PBMC. The essentials:
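Measures secreted IL-17F from a human B cell plus PBMC co-culture at 24 h post-dose by Luminex xMAP, with DMSO defining baseline activity.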

Read-out in assay [4]: Actin alpha 1 (ACTA1), ACTA1 (gene 58)
The assay is described as follows: BSK_MyoF_ACTA1: BioMAP Diversity Plus: MyoF Assay for Actin alpha 1 (ACTA1) Biomarker Activity (AID 2284244). The note with it: primary human lung fibroblasts. The essentials: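 Lung fibroblasts, human primary, 24 h compound exposure → a-SMA ELISA. Positive-direction fit vs DMSO control.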

Read-out in assay [5]: Interleukin 2 (IL2), IL2 (gene 3558)
The assay is described as follows: BSK_BT_xIL2: BioMAP Diversity Plus: BT Assay for Interleukin 2 (IL2) Biomarker Activity (AID 2284245). The note with it: primary human B cells with PBMC. The essentials:
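B cell + PBMC co-culture (human primary), compound added, 24 h incubation; secreted IL-2 measured multiplexed on Luminex xMAP; gain-of-signal fit vs DMSO.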

Read-out in assay [6]: Basic fibroblast growth factor (bFGF), FGF2 (gene 2247)
The assay is described as follows: BSK_MyoF_bFGF: BioMAP Diversity Plus: MyoF Assay for Basic fibroblast growth factor (bFGF) Biomarker Activity (AID 2284246). The note with it: primary human lung fibroblasts. The essentials: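 ELISA-measured bFGF level serves as the read-out, taken 24 h after chemical dosing of human lung fibroblasts. Values represent signal gain over the DMSO negative control.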

Read-out in assay [7]: Plasminogen activator inhibitor-1 (PAI1), SERPINE1 (gene 5054)
Briefly: BSK_MyoF_PAI1: BioMAP Diversity Plus: MyoF Assay for Plasminogen activator inhibitor-1 (PAI1) Biomarker Activity (AID 2284256).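 For outcome: PAI-1 protein level measured by ELISA in fibroblast cultures; PAI-1 read 24 h after compound addition.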 To be noted: primary human lung fibroblasts. The method, boiled down: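 Activity reflects increased PAI-1, determined by ELISA and compared with DMSO, in human lung fibroblasts treated for 24 h.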

Read-out in assay [8]: Interleukin-8 (IL8), CXCL8 (gene 3576)
The assay is described as follows: BSK_MyoF_IL8: BioMAP Diversity Plus: MyoF Assay for Interleukin-8 (IL8) Biomarker Activity (AID 2284261). To be noted: primary human lung fibroblasts. The method, boiled down: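 In this multiplexed primary-cell system, fibroblasts from human lung are treated with chemicals, and IL-8 is detected by ELISA at 24 h, with DMSO serving as the negative reference.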

Read-out in the next assay: Decorin, DCN (gene 1634)
The assay is described as follows: BSK_MyoF_Decorin: BioMAP Diversity Plus: MyoF Assay for Decorin Biomarker Activity (AID 2284265). The note with it: primary human lung fibroblasts. The essentials: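 Lung fibroblast cultures, 24 h chemical exposure. Decorin by ELISA, positive fitting direction, DMSO baseline.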

A short description of assay [9]: BSK_MyoF_SRB: Viability Assessment in the BioMAP Diversity Plus: MyoF Assay (AID 2284267).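 Note: total protein by SRB absorbance in parallel cultures as cytotoxicity measure.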 The note with it: primary human lung fibroblasts. The essentials:
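Read-out is SRB absorbance at 560 nm, reflecting total protein in parallel lung fibroblast cultures harvested 24 h after compound addition. Cells were TCA-fixed (10%) and stained with 0.1% SRB; activity is referenced to DMSO.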

Read-out in assay [10]: TIMP metallopeptidase inhibitor 1 (TIMP1), TIMP1 (gene 7076)
Briefly: BSK_MyoF_TIMP1: BioMAP Diversity Plus: MyoF Assay for TIMP metallopeptidase inhibitor 1 (TIMP1) Biomarker Activity (AID 2284269). The note with it: primary human lung fibroblasts. The essentials:
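TIMP-1 levels were determined by ELISA in human lung fibroblasts treated for 24 h. DMSO served as negative control and baseline for upward curve fitting.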

The nature of assay [11]: CCTE_Padilla_ZF_Score.General: CCTE's 144 Hour Post-fertilization zebrafish Assay Score for General Malformation, Padilla Lab (AID 2284411). The essentials:
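Wild-type zebrafish embryos were plated singly at 6-8 hpf in 10% Hanks' and exposed in sealed wells at 26C until rinsed on 5 dpf. At 6 dpf two blinded assessors scored mortality, hatching and malformations by stereomicroscopy; gain-of-signal versus DMSO.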

The target of assay [12] is Estrogen receptor (Homo sapiens) (UniProt P03372). The assay is described as follows: ATG_ERa_TRANS: Attagene TRANS-FACTORIAL HepG2 Assay for human Estrogen Receptor alpha (ERa) (AID 2282970; active = hit-call score of the fitted dose curve at least 0.9, where 1 is the maximum). The note with it: HepG2 Attagene TRANS ERa GAL4 reporter, mRNA. The essentials:
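Transactivation via ERa-Gal4 chimera in HepG2; 24 hour incubation; reporter mRNA detected by fluorescence RT-PCR and capillary electrophoresis.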

The target of assay [13] is human Phosphodiesterase 10 (PDE10), PDE10A (gene 10846) (UniProt Q9Y233). The assay is described as follows: NVS_ENZ_hPDE10: NovaScreen (NVS) Enzymatic Assay for human Phosphodiesterase 10 (PDE10) (AID 2283195; active = hit-call score of the fitted dose curve at least 0.9, where 1 is the maximum). The essentials:
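Fluorescence/mobility-shift readout of PDE10A enzyme activity, taken 1 h post-dosing. Primary screen in duplicate at 25 uM; actives (e.g. ≥30% inhibition) retested as singleton concentration-response, top concentration 50 uM.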

Assay [14] can be described thus: ATG_PPRE_CIS: Attagene CIS-FACTORIAL HepG2 Assay for human Peroxisome Proliferator-activated Response Element (PPRE) (AID 2282958). The note with it: HepG2 PPRE cis-element reporter, Attagene transcription factor profiling; actives raise or lower the signal. The method, boiled down: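 Measured endpoint: PPRE-controlled reporter mRNA, detected by RT-PCR and capillary electrophoresis fluorescence, from transiently transfected HepG2 cells 24 h after dosing. Curves fitted in both directions using DMSO baseline.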

The target in assay [15] is Retinoic acid receptor alpha (Homo sapiens) (UniProt P10276). The assay is described as follows: ATG_RARa_TRANS: Attagene TRANS-FACTORIAL HepG2 Assay for human Retinoic Acid Receptor alpha (RARa) (AID 2283005; active = hit-call score of the fitted dose curve at least 0.9, where 1 is the maximum). The method, boiled down:
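HepG2 cells transiently transfected with multiple reporter units expressing chimeric RARα-GAL4 fusion, with GAL4-UAS-driven reporters. After 24 h compound exposure, reporter mRNA induction quantified by RT-PCR and capillary electrophoresis with fluorescent labeling; gain-of-signal fitted relative to DMSO control.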

For assay [16], the target named is Bile acid receptor (Homo sapiens) (UniProt Q96RI1). Briefly: OT_FXR_FXRSRC1_1440: Odyssey Thera (OT) 24-hour HEK293T Protein-Complementation Assay for Farnesoid X receptor/SRC-1 Co-activator (AID 2283384; active = hit-call score of the fitted dose curve at least 0.9, where 1 is the maximum). The essentials:
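Compounds are applied to human kidney HEK293T cells expressing bait and prey fused to reporter protein fragments; after 24 h, reconstituted reporter fluorescence is measured. Activity is fitted as signal gain over DMSO.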

A further assay concerns SERPINA7 (gene 6906). The assay is described as follows: CCTE_GLTED_hTBG: CCTE's human Thyroxine-binding Globulin (TBG) Inhibition Assay, Great Lakes Toxicology and Ecology Division (GLTED) Lab (AID 2284343; active = hit-call score of the fitted dose curve at least 0.9, where 1 is the maximum;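 note: active chemicals lower fluorescence versus DMSO baseline by displacing probe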). The essentials: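 hTBG + test chem, 2 h; ANSA probe displacement; fluorescence readout ex380/em475; DMSO = neg ctrl/baseline; cell-free.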
Another assay relates to TTR (gene 7276). The assay is described as follows: CCTE_GLTED_hTTR_0.125uM: CCTE's human Transthyretin (hTTR) Inhibition Assay, with 0.125uM TTR, Great Lakes Toxicology and Ecology Division (GLTED) Lab (AID 2284431).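 Note: hits lower the fluorescence signal relative to DMSO baseline.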 The essentials:
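Probe-displacement format: chemicals competing for the T4 site release ANSA from 0.125uM TTR during a 2 h incubation, measured by fluorescence at 380 excitation and 475 emission.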

Retinoic acid receptor alpha (Homo sapiens), sequence (P10276 whole entry, looked up, the tested form may be a part): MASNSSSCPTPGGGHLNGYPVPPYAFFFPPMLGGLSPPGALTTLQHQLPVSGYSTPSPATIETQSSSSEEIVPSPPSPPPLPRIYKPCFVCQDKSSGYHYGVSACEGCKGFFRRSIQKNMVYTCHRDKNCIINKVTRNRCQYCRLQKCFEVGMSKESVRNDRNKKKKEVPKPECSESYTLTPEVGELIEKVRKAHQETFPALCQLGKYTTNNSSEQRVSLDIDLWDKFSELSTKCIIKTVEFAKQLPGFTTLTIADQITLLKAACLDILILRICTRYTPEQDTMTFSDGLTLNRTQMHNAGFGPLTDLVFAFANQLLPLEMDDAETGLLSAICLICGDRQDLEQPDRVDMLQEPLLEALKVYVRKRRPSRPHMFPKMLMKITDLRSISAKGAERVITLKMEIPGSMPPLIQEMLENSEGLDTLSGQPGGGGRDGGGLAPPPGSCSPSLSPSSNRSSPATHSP
Bile acid receptor (Homo sapiens), sequence (Q96RI1 whole entry, looked up, the tested form may be a part): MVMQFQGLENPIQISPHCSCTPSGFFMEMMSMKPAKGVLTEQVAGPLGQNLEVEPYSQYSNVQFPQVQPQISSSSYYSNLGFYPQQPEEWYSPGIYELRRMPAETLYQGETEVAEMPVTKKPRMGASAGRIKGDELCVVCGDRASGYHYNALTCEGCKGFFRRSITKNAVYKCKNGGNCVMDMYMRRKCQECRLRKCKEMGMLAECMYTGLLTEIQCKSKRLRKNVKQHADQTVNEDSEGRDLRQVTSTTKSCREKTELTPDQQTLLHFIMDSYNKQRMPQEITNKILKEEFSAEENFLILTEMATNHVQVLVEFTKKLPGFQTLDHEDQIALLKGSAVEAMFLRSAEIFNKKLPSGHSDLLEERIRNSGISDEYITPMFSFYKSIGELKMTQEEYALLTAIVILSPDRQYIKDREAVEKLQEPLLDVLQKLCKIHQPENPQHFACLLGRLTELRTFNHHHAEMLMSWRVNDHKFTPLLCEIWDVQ
human Phosphodiesterase 10 (PDE10), PDE10A (gene 10846), sequence (Q9Y233 whole entry, looked up): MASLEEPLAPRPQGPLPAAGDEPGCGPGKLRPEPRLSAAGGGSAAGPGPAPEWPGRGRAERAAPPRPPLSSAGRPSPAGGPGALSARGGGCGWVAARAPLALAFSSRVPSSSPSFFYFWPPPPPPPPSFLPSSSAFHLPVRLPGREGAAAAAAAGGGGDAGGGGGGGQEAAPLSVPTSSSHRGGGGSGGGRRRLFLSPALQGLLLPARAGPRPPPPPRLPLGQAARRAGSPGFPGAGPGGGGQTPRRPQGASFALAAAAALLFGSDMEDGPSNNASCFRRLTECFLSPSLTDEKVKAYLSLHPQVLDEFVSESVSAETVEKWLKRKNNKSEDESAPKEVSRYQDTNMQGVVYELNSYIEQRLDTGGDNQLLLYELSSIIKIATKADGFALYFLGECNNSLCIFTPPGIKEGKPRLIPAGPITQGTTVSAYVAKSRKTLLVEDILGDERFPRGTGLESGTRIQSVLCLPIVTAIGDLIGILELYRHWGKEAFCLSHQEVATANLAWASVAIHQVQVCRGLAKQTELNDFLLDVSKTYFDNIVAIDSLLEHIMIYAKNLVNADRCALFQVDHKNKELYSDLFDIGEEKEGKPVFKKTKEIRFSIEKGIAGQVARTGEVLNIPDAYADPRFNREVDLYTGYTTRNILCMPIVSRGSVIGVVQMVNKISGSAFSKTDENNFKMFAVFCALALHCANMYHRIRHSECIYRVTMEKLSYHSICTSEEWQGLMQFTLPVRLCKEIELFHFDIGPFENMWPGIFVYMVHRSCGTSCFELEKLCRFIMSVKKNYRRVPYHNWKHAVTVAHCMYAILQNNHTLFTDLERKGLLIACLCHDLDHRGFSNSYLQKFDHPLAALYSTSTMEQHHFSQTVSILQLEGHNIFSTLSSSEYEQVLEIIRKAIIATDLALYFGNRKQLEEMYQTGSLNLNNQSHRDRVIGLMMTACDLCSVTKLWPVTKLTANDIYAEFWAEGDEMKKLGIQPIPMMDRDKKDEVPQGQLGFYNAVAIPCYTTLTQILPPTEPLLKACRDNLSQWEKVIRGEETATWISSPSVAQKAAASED
Estrogen receptor (Homo sapiens), sequence (P03372 whole entry, looked up, the tested form may be a part): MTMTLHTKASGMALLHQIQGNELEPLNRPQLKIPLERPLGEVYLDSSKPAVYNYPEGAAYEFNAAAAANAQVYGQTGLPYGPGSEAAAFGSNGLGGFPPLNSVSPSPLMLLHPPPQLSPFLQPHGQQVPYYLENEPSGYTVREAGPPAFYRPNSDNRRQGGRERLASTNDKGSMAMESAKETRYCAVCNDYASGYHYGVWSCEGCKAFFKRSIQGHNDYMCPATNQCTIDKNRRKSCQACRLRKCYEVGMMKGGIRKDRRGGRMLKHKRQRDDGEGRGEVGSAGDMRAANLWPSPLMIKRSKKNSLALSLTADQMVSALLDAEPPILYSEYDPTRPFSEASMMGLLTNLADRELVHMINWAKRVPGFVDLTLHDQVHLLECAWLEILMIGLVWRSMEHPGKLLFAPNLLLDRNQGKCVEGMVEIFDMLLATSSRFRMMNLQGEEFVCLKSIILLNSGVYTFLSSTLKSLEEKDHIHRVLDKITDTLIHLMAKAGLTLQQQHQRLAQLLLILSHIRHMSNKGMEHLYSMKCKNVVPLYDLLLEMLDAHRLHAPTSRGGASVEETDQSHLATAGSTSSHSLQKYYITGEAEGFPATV

Take `CN(C)CCC(c1ccc(Cl)cc1)c1ccccn1` (stereo unspecified): the outcome in assay [1], in assay [2], in assay [3], in [4], in assay [5] and in assay [6] was inactive. Further, the outcome in assay [7] was “inactive”; in assay [8] it was “inactive”; in the assay with Decorin, DCN (gene 1634), “inactive”; in assay [9], “inactive”; in assay [10], “inactive”; in assay [11] it was “inactive”.

For `NC(N)=Nc1nc(CSCCC(N)=NS(N)(=O)=O)cs1`, the molecule was classed as inactive in assay [12].

Consider `CC(C)CC(=O)O`, for which the call in assay [12] and in [13] was inactive.

For the molecule `CCCC(=O)OC/C=C(\C)CCC=C(C)C`, the call in assay [14] and in assay [12] was inactive.

With `CCCOCCC`, the outcome in assay [14] and in [13] was inactive.

In the case of `CC(=O)Nc1c(I)c(NC(C)=O)c(I)c(C(=O)O)c1I`, the outcome in [15] was inactive.

Turning to `O=C(Oc1ccccc1)c1ccccc1`, in [16], the molecule was called inactive. For the same molecule, the AC50 is 8.47 µM (active) with SERPINA7 (gene 6906) and 24.2 µM (active) in the assay on TTR (gene 7276).

Consider `Cc1cc2nc3c(=O)[nH]c(=O)nc-3n(C[C@H](O)[C@H](O)[C@H](O)CO)c2cc1C`, for which the AC50 in assay [16] is 52.7 µM (active).

Regarding `CCC(C)NC(N)=O` (stereo unspecified), the outcome in [14], in assay [12] and in [13] was inactive.

With `CN1CCCC1`, the molecule was called inactive in [12] and in assay [15].

Take `Cc1cc(O)cc(C)c1Cl`: the AC50 in assay [14] was 37.1 µM (active); in the assay on SERPINA7 (gene 6906), 22.3 µM (active); in the assay with TTR (gene 7276), 7.71 µM (active).

For the molecule `C/C=C(\C)C(=O)OCC/C=C\CC`, in [15], the call was inactive.

As to `CC(=O)CCc1ccccc1`, the call in assay [13] was inactive.

Take `CCCCCCCC#N`: the call in [14] was inactive.

As for `NC(=O)c1ccc(N)cc1`, the molecule was classed as inactive in [15].

Take `O=C1NC(=O)C2CC=CCC12` (stereo unspecified): the outcome in assay [16] was inactive.

Regarding `c1ccc(CNc2ncnc3nc[nH]c23)cc1`, in assay [16], the outcome was inactive.

Take `CCCCCCCCCCCCCCCCCC[N+](C)(C)C`: the outcome in assay [12] is “inactive”; with Decorin, DCN (gene 1634), “inactive”; in [11], “inactive”. For the same molecule, the AC50 was 1.71 µM (active) in assay [13]; 1.35 µM (active) in [1]; 2.73 µM (active) in assay [2]; 2.08 µM (active) in assay [3]; 1.69 µM (active) in assay [4]; 1.81 µM (active) in assay [5]. The concentration at half-maximal activity (AC50) in assay [6] is 3.73 µM (active); in assay [7] it was 3.36 µM (active); in assay [8] it was 8.89 µM (active); in assay [9] it was 3.6 µM (active); in assay [10], 8.13 µM (active).

Regarding `O=C(OCc1ccccc1)c1ccccc1`, the AC50 with TTR (gene 7276) was 20.7 µM (active).

On to `O=C1CCCCCCCCCCCCCC1`, for which the AC50 in [12] is 26.5 µM (active).

On to `COC(=O)/C=C\C(=O)OC`, for which the outcome in [13], in assay [1], in [2], in assay [4], in assay [6] and in assay [7] was inactive. The outcome is “inactive” in assay [8]; “inactive” with Decorin, DCN (gene 1634); “inactive” in assay [9]; “inactive” in assay [10]. Moreover, the AC50 is 20 µM (active) in assay [3] and 12.8 µM (active) in assay [5].

For orientation: AC50 means the concentration at which the activity in the assay is half-maximal.
